Several values for one entry are separate records, joined by “and”; a condition that tells them apart may be missing. Equal entries are not always repeated.
Key:
Format in all cases: functional
Plasmodium falciparum [1] = test: GSK_TCMDC: Inhibition of Plasmodium falciparum 3D7 in whole red blood cells, using parasite LDH activity as an index of growth. Test compounds present at 2uM
Plasmodium falciparum [2] = test: GSK_TCMDC: Inhibition of Plasmodium falciparum Dd2 in whole red blood cells, using parasite LDH activity as an index of growth. Test compounds present at 2uM
HepG2 = test: GSK_TCMDC: Percent inhibition of human HepG2 cell line. Test compounds present at 10uM.

| SMILES | Inhibition (Plasmodium falciparum [1]) | Inhibition (Plasmodium falciparum [2]) | Inhibition (HepG2) [%] |
| --- | --- | --- | --- |
| Cc1ccccc1/N=C1\NC(=S)N(c2cccc(C(F)(F)F)c2)C12CCC(C(C)(C)C)CC2 (stereo not drawn) | 95% | 25% | 9 |
| Cc1cccc2nc(-c3ccc(-c4ccc(NC(=O)Nc5ccc(F)c(F)c5F)cc4)s3)[nH]c12 | 100% | 99% | 58 |
| CC(C)NCc1cccc(-c2cccc(-c3nc4cc(F)ccc4[nH]3)c2)c1.O=C(O)C(F)(F)F | 100% | 85% | 20 |
| CCC(C)CNC(=O)CN1CN(c2ccccc2)C2(CCN(C(=O)c3ccc(Br)cc3)CC2)C1=O (stereo not drawn) | 88% | 88% | 10 |
| O=C(O[C@@H]1CN[C@H](C#Cc2cc3ncnc(Nc4ccc5c(cnn5Cc5cccc(F)c5)c4)c3s2)C1)N1CCCC1 | 86% | 56% | 9 |
| COc1ccc2nccc(NC(=O)C3CCC(NCc4ccc5c(c4)NC(=O)CS5)CC3)c2c1 (stereo not drawn) | 94% | 19% | 0 |
| O=C(/C=C/c1ccc(Cl)c(Cl)c1)NCCCCCCN1CCCN(C(=O)Nc2cccc(Cl)c2)CC1 | 94% | 2% | 26 |
| CN(CCN1CCCC1)c1nc2cc(-n3cnc4cc(-c5ccc(Cl)cc5)sc4c3=O)ccc2[nH]1.CS(=O)(=O)O | 93% | 15% | 76 |
| O=c1cc(NCCCNCc2cccc(SC(F)(F)F)c2)[nH]c2ccccc12 | 100% | 94% | 0 |
| Cc1cccc2nc(-c3ccc(-c4ccc(NC(=O)CN5CCN(C)CC5)cc4)cc3)[nH]c12 | 100% | 83% | 29 |
| CCCCCCCc1[nH]c2ccccc2c(=O)c1C | 97% | 96% | 48 |
| Cc1cccc2nc(-c3cccc(-c4cccc(NC(=O)Cc5ccc[n+]([O-])c5)c4)c3)[nH]c12 | 100% | 99% | 0 |
| O=C(Nc1cccc(Cl)c1Cl)Nc1ccnc2ccccc12 | 100% | 47% | 31 |
| Br.CCCOc1ccc(OCCCON2C(=N)N=C(N)NC2(C)C)cc1 | 96% | 94% | 59 |
| COc1ccccc1NC(=O)OC(COc1ccc(N)cc1)CN1CC=C(c2ccccc2)CC1.O=C(O)C(F)(F)F (stereo not drawn) | 90% | 81% | 16 |
| COc1ccc2nc(-c3ccccc3)cc(NCCN(C)C)c2c1 | 100% | 23% | 0 |
| CCCN(Cc1nnc(-c2cccs2)o1)C(=O)C1COc2ccccc2O1 (stereo not drawn) | 87% | 49% | 1 |
| COc1ccccc1CNc1ccnc(NCCc2cccc(C(F)(F)F)c2)n1 | 93% | 68% | 39 |
| Cc1cc(C)cc(OCC(O)CN(Cc2cc(Cl)cc(Cl)c2)C(=O)Nc2ccc(Cl)cc2)c1 (stereo not drawn) | 97% | 43% | 0 |
| COc1cc2ncnc(Nc3ccc4nc(-c5ccccc5)[nH]c4c3)c2cc1OC.Cl | 92% | 32% | 15 |
| COc1ccc(-c2ccc(NC(=O)c3cccc(F)c3)cc2)cc1CN1CCCN(C)CC1.O=C(O)C(F)(F)F | 100% | 49% | 32 |

| SMILES | Inhibition (Plasmodium falciparum [1]) | Inhibition (Plasmodium falciparum [2]) | Inhibition (HepG2) [%] |
| --- | --- | --- | --- |
| O=S(=O)(Nc1ccc(CCN2CCC(N3CCCCC3)CC2)cc1)c1ccc2ccccc2c1 | 100% | 80% | 44 |
| CC(=O)Nc1ccc(CN(C)C2CCN(c3cc(NC(=O)c4cccc(C)c4)ccn3)CC2)cc1.O=C(O)C(F)(F)F | 94% | 13% | 0 |
| NC1=NC(c2ccccc2)(c2cccc(O)c2)C(=O)N1CCCc1ccccc1 (stereo not drawn) | 85% and 98% | 38% and 93% | 0 |
| COc1ccc(CNCC2CCC(CNCCc3ccccc3)CC2)cc1Cl (stereo not drawn) | 100% | 29% | 23 |
| O=C(O)C(F)(F)F.c1cncc(CCNCc2cccc(-c3csc(-c4nc5ccccc5[nH]4)c3)c2)c1 | 100% | 98% | 26 |
| COc1cc(NC(=O)N2CCc3ccc(OCCN(C(C)C)C(C)C)cc32)cc(C(F)(F)F)c1.O=C(O)C(F)(F)F | 100% | 97% | 6 |
| CCC1CN2CCc3c([nH]c4ccccc34)C2CC1CC1=NCCc2c1[nH]c1ccc(OC)cc21.Cl (stereo not drawn) | 100% | 68% | 99 |
| C[C@H](NC(=O)c1cc(-c2ccc(C(C)(C)C)cc2)no1)C(=O)O.C[C@H](NC(=O)c1conc1-c1ccc(C(C)(C)C)cc1)C(=O)O | 91% | 97% | 31 |
| CC1CN(c2ccc(NC(=O)c3ccc(F)cc3)cc2)CCN1Cc1cccc(F)c1.O=C(O)C(F)(F)F (stereo not drawn) | 81% | 76% | 11 |
| COC(=O)c1ccc(NC(=O)Nc2cccc(CCNCc3ccccc3)c2)cc1.O=C(O)C(F)(F)F | 96% | 10% | 2 |
| CO/C(=C\C=C\c1cc2cc(Cl)c(Cl)cc2[nH]1)C(=O)NCCCN1CCN(c2ccncc2)CC1 | 98% | 96% | 12 |
| Cc1cc(NC(=O)[C@H](CC2CCCCC2)Nc2ccc(C#N)c3ccccc23)ccc1F.O=C(O)C(F)(F)F | 100% | 99% | 21 |
| CCOc1cc(C(=O)Nc2ccccc2N2CCN(S(C)(=O)=O)CC2)cc(OCC)c1OCC | 91% | 80% | 0 |
| CC(C)CN1CCN(CCNc2c3ccccc3nc3ccccc23)CC1 | 97% | 79% | 26 |
| Cl.Oc1ccc2[nH]c(-c3cccs3)nc2c1CN1CCC(O)(c2ccccc2)CC1 | 93% | 69% | 10 |
| COc1ccc(C(=O)Nc2ccc3nc(N4CCCCC4)cc(C)c3c2)cc1[N+](=O)[O-] | 96% | 7% | 17 |
| O=C(NC1CC1)c1cnc(N2CCC(Oc3ccc(Cl)cc3)CC2)c(Cl)c1 | 86% | 75% | 12 |
| O=C(Cc1c[nH]cn1)Nc1cccc(-c2ccc(-c3nc4ccccc4[nH]3)cc2)c1 | 99% | 72% | 7 |
| Nc1c(Cl)cc(C(O)CNCCCCCOCCc2ccccc2)cc1C(F)(F)F (stereo not drawn) | 99% | 96% | 3 |
| O=C(Nc1ccc(OC2CCN(Cc3ccc(F)cc3)CC2)c(Cl)c1)c1ccoc1.O=C(O)C(F)(F)F | 89% | 90% | 0 |
| O=C(NCc1cccc(F)c1)Nc1cccc(-c2ccc(-c3nc4cc(C(F)(F)F)ccc4[nH]3)cc2)c1 | 98% | 20% | 50 |

| SMILES | Inhibition (Plasmodium falciparum [1]) | Inhibition (Plasmodium falciparum [2]) | Inhibition (HepG2) [%] |
| --- | --- | --- | --- |
| CC(C)c1cc(C(=O)N[C@@H](Cc2ccccc2)[C@H](O)CNC2CCCCC2)cc(N2CCCC2=O)c1 | 100% | 98% | 0 |
| O=C(N[C@@H](Cc1ccccc1)[C@H](O)CNCCC(F)(F)F)c1cccc(CCC2CC2)c1 | 87% | 13% | 0 |
| CC1(C)N=C(N)N=C(N)N1c1cccc(I)c1.Cl | 95% | 85% | 68 |
| COc1cccc(C2CCCN(CCCCNC(=O)c3ccc(NC(=O)c4ccc(Cl)cc4)cc3)C2)c1 (stereo not drawn) | 95% | 6% | 24 |
| CS(=O)(=O)N1CC2(CCN(CCC(NC(=O)NCc3ccccc3Cl)c3ccc(Cl)c(Cl)c3)CC2)c2ccccc21 (stereo not drawn) | 85% | 98% | 12 |
| CCc1c(C)nc(-n2nc(C)cc2NC(=O)C2c3ccccc3Oc3ccccc32)[nH]c1=O | 89% | 80% | 37 |
| Cl.O=C(NCCCCN1CCC(c2ccc3ccccc3c2O)CC1)c1ccc(-c2ccc(Cl)cc2)cc1 | 100% | 99% | 84 |
| CCc1ccc(NC(=O)c2ccc(CN3CCCN(Cc4cccc(O)c4)CC3)cc2)cc1.O=C(O)C(F)(F)F | 100% | 55% | 51 |
| CSCCCN1CCC(O)(c2ccc3oc(C(=O)Nc4ccc5sc(C)nc5c4)cc3c2)CC1 | 100% | 69% | 10 |
| COc1ccc(CN2CCC(CNCCc3ccccc3Cl)CC2)cc1.O=C(O)C(F)(F)F | 87% | 17% | 36 |
| Cc1ccc(C(C#N)c2ccc3c(C(F)(F)F)cc(C(F)(F)F)nc3n2)cc1 (stereo not drawn) | 96% | 36% | 14 |
| C=CCn1c(=N)c(C(=O)NC2CCCCC2)cc2c(=O)n3cccc(C)c3nc21 | 92% | 58% | 0 |
| C=C[C@H]1CN(CCCCCCC)CC[C@H]1CC(=O)Nc1cnnc2ccc(OC)cc12.O=C(O)C(=O)O | 100% | 100% | 12 |
| CN(C)CCNCc1ncsc1-c1ccc2c(Nc3ccc(F)cc3Cl)ccnc2c1 | 100% | 95% | 0 |
| CN(C)CCNCc1ccc(-c2ccc3c(Nc4ccc(F)cc4Cl)ccnc3c2)o1 | 100% | 100% | 31 |
| N#Cc1cccc(NC(=O)Nc2cccc(-c3ccc(-c4nc5cc(C(F)(F)F)ccc5[nH]4)cc3)c2)c1 | 100% | 99% | 54 |
| O=C(Nc1ccc2c(c1)CCN2C1CCN(Cc2cccc3cc[nH]c23)C1)c1ccco1 (stereo not drawn) | 88% | 86% | 0 |
| NC(=O)c1cccc(C(=O)Nc2cccc(-c3cccc(-c4nc5cc(C(F)(F)F)ccc5[nH]4)c3)c2)c1 | 100% | 85% | 71 |
| CCCCN(Cc1cnccc1-c1ccc(Br)cc1)c1ccc(C(O)(C(F)(F)F)C(F)(F)F)cc1.O=C(O)C(F)(F)F | 87% | 45% | 10 |

Reference: ChEMBL document CHEMBL1157539, “Thousands of chemical starting points for antimalarial lead identification” (Nature, 2010)
